Screening results: PubChem, several laboratories
PostGolgi ctrl: yeast control strain growth, post-Golgi counter-screen | efflux-deficient yeast background strain, growth absorbance A615, 16 h | inhibition, % at 10 µM | 98,000 tested, 5% active | AID 738
Cav32 inh: human Cav3.2 channel inhibition, primary screen | Cav3.2-expressing cells, Fluo-4 calcium fluorescence FDSS; active compounds read low | B-score at 10 µM | 100,000 tested, 4% active | O95180;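 active = single-dose well whose peak fluorescence ratio is a statistical outlier from its plate by either plate-standardised score or position-corrected B-score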
Target sequence (O95180 whole entry, looked up): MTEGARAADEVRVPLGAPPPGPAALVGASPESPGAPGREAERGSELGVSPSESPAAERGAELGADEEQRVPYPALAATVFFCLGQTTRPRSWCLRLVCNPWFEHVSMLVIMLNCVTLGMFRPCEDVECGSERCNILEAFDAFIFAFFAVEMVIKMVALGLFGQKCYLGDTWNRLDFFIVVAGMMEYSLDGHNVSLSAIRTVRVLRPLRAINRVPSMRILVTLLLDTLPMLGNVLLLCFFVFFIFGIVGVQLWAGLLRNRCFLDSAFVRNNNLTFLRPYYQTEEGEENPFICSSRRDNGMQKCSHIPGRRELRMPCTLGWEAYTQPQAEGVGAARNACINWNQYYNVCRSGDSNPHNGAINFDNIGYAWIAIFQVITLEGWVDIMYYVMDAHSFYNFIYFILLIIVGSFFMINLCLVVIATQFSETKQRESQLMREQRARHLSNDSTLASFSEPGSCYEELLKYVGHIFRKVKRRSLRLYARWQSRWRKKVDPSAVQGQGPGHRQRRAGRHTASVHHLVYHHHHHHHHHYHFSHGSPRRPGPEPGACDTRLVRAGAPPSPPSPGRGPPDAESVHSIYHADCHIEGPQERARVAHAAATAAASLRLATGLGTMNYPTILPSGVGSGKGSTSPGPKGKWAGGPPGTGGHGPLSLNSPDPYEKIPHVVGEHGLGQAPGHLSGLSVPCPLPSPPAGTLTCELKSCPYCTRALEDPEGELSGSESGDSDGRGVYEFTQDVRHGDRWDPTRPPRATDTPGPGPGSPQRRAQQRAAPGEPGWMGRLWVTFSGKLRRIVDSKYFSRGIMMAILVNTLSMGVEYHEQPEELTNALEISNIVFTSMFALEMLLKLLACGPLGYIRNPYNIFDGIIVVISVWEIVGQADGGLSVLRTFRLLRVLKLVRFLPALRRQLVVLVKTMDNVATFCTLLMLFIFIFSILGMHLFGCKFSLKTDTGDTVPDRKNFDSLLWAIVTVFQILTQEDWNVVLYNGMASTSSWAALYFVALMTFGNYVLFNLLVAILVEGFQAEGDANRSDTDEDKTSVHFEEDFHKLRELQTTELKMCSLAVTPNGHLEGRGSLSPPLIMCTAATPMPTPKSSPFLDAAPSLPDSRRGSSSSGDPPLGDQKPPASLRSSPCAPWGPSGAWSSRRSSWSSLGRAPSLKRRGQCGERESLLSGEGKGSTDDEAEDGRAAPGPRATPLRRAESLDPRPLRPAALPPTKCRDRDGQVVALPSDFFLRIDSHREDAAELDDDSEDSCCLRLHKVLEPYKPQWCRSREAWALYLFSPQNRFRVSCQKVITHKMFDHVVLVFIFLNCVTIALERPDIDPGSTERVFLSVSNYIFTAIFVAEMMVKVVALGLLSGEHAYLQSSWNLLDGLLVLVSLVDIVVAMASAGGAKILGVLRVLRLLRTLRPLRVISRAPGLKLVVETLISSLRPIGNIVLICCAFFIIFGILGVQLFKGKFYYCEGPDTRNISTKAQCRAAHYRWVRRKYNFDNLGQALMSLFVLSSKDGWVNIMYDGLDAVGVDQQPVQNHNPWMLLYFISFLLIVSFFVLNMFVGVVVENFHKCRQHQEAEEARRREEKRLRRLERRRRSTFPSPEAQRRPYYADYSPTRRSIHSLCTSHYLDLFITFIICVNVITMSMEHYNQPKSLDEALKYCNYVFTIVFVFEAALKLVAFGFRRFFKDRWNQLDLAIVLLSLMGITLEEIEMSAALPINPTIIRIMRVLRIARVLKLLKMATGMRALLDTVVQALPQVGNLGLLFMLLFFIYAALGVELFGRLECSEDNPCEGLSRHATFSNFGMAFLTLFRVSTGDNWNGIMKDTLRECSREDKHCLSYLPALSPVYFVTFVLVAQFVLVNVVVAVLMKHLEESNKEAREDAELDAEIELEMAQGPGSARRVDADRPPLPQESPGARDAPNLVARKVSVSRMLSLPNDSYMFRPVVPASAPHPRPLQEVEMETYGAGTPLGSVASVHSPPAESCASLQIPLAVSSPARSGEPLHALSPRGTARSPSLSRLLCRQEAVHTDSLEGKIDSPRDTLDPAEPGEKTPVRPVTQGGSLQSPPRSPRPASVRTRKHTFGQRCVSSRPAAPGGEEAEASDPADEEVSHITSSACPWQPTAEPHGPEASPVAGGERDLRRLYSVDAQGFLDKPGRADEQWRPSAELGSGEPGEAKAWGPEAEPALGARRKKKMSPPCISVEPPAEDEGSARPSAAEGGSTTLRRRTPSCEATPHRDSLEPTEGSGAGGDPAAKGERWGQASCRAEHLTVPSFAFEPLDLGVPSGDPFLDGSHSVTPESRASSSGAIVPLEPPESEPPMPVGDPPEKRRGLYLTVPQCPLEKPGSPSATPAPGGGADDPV
PostGolgi yeast: growth inhibition of a yeast mutant, post-Golgi transport screen; post-Golgi transport phenotypic cell assay; inhibition, % at 10 µM; 98,000 tested, 0.9% active;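 also: yeast cells grown in 1536-well plates; yeast grown about 18 h at 30C before absorbance read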
Pyk2 oligo antag: Pyk2 (human) oligomerization antagonism; Q14289; Q293 cells, Pyk2 FERM NanoBiT luminescence; active compounds read low; z-score (the deposit names both 25 µM and 10 µM); 99,000 tested, 0.83% active; AID 1347419;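 active = Z-score of -3 or lower, scaled per plate to the spread of control and sample wells; inactive = z-score above -3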;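 also: negative z-score means lost luminescence so less FERM oligomerization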
* = called active by the depositor; / = no result given. This is a sample that favours compounds with a hit; in the whole collection about 8% have one here. Rule as the data show it, unless noted: active = inhibition above about 30%; inactive = the rest.

SMILES	PostGolgi ctrl	Cav32 inh	PostGolgi yeast	Pyk2 oligo antag
CCOCCCN1CN(S(=O)(=O)c2ccc(Cl)cc2)c2nc3ccccc3nc21	12	-0.91	-1	1.5
COc1cc(C2c3c(-c4cc(Cl)c(C)cc4O)n[nH]c3C(=O)N2Cc2cccnc2)ccc1O (stereo not given)	-3	0.68	-2	-4.8*
Cc1nn(CCCC(=O)Nc2sc3c(c2C#N)CCC3)c(C)c1[N+](=O)[O-]	5	-0.62	1	1.4
N#Cc1nc(Cc2cccc3ccccc23)oc1NCc1ccc(F)cc1	31*	-2.3	-6	-0.17
Cc1nc(NCCc2ccccc2)c2oc3ccccc3c2n1	51*	-1.9	18	1.9
CCN(CC)C(=O)N1c2ccccc2C=Cc2ccccc21	26	-8.6*	1	-1.2
CS(=O)(=O)N1CCN(c2nc(-c3ccc(F)cc3)cs2)CC1	11	0.39	-5	-0.33
Cc1sc2ncnc(SCC(=O)N3CCCC3=O)c2c1C	2	0.48	0	0.21
C=CCNc1nc(-c2ccccc2)c(C(=O)OCC)cc1C#N	20	-4.4*	1	-1
Cc1cc(NC(=O)C2CC(c3ccc(Cl)cc3)=NO2)no1 (stereo not given)	0	0.3	-2	1.6
Cc1nnc(NCc2n[nH]c(=O)c3ccccc23)c2ccccc12	1	0.84	8	1.5
Oc1ccccc1N=Nc1nc(-c2ccccc2)c(-c2ccccc2)[nH]1	-1	-0.36	-6	-3.8*
Cc1nn(-c2ccccc2)c(C)c1/C=N/n1c(-c2ccc(C(C)(C)C)cc2)n[nH]c1=S	18	-1.2	1	-3.9*
Cc1ccc(-n2c(C)nn(-c3ncc(C(F)(F)F)cc3Cl)c2=O)cc1	-3	-0.54	22	0.69
[N-]=[N+]=CC(=O)c1ccnc(C(=O)C=[N+]=[N-])c1	11	-0.91	29	1.5
Cc1ccc(S(=O)(=O)NCCCN2CCOCC2)c(C)c1	7	0.034	0	0.27
COCCn1nnnc1CN(Cc1cccnc1)Cc1cc2cc(OC)ccc2[nH]c1=O	9	0.0023	4	2.2
COc1ccc(C2c3c(ccc4ccccc34)Oc3ncn4nc(CO/N=C/c5ccccc5)nc4c32)cc1 (stereo not given)	0	-4.6*	-1	0.23
COc1ccc(C(=O)NCc2ccc3c(c2)cc(C)n3C)cc1	/	-1.4	/	/
Cc1cc(C)n(Cc2ccc(Cl)c(Cl)c2)c(=O)c1S(=O)(=O)c1ccccc1	6	/	14	-0.2
O=C(Nc1cccc(Cl)c1)N1CCN(c2ncccn2)CC1	9	-2.8	-13	0.03
O=C(CCl)N(c1ccc(Cl)cc1)c1c[nH]c2ccccc12	44*	-3.2	26	-1.2
CCOC(=O)c1cnc2nc(C(F)(F)F)[nH]n2c1=O	26	-0.0016	1	0.96
COc1ccccc1N(CN1CCCC1=O)C(=O)COc1ccccc1	-1	0.34	-3	2.2
Cc1nn(-c2ccccc2)c(C)c1/C=N/NC(=O)c1cc(C(C)(C)C)[nH]n1	-3	-0.22	1	-1.5
SMILES	PostGolgi ctrl	Cav32 inh	PostGolgi yeast	Pyk2 oligo antag
Cc1ccc(S(=O)(=O)NC(=O)c2ccc(-c3ccc(-c4ccccc4)cc3)o2)c(C)c1	/	-4.3*	/	/
CC(C)C(c1nnnn1Cc1ccco1)N1CCN(c2cccc(Cl)c2)CC1 (stereo not given)	21	-3.8*	2	-0.51
Cn1cccc1Cc1nnc(SCC(=O)Nc2ccc(F)cc2F)n1-c1ccc(F)cc1	14	-4.5*	4	/
O=C(NCc1ccccc1)c1ccc(C(=O)N(C2CCCCC2)C2CCCCC2)cc1	52*	-5.9*	8	-0.09
CCc1nnc(NC(=O)CSc2ncnc3c2cnn3-c2ccc(OC)cc2)s1	-10	0.28	-5	-0.15
COCCn1c(CNc2ccc(F)cc2)nnc1SCC(=O)Nc1ccc(OC)cc1OC	-1	0.84	0	0.51
O=C(c1cccc(F)c1)N1CCN=C1SCc1cccnc1	3	0.023	-4	/
Cc1noc(C)c1CSc1nc2ccccc2nc1NS(=O)(=O)c1ccc(Cl)cc1	-1	-8.1*	7	-0.92
COc1ccc(-c2c(C)nn3c(N4CCC(C(=O)NCCN(C)C)CC4)cc(C)nc23)cc1OC	7	3.1*	14	-0.09
Fc1ccc(CNc2nc3ccccc3n3cnnc23)cc1	-2	-0.6	-7	/
CCN(CC)Cc1nc2c(c(=O)[nH]1)C1(CCCC1)Cc1ccccc1-2	15	-6.7*	-2	-0.8
CCC(C)Oc1nc2ccccc2nc1NS(=O)(=O)c1ccccc1 (stereo not given)	31*	-3.2	-5	-1.6
CCOc1ccccc1-n1c(SCC(=O)Nc2nccs2)nnc1-c1ccoc1C	19	-7.2*	-6	-1.9
CC(C)C[C@H](NC(=O)OC(C)(C)C)c1nnc(SCc2cccc(F)c2)o1	3	-3.4*	-12	-0.87
O=C1NC[C@H](c2ccccc2)N(CCc2cccc(F)c2)C1=O	/	0.33	/	/
O=C(Nc1nccs1)C1CCCN(S(=O)(=O)c2cccc3cccnc23)C1 (stereo not given)	5	-1.6	2	/
O=C(NCCc1ccncc1)C12CC3CC(CC(C3)C1)C2	-4	0.037	8	0.11
COC(=O)c1c(C)n(-c2ccc(C)cc2)c2ccc(O)cc12	47*	1.1	-8	-1.7
O=S(=O)(NCC(c1cccnc1)N1CCN(c2ccc(F)cc2)CC1)c1cccs1 (stereo not given)	55*	1.1	78*	/
Cc1ccc(-c2noc(CN(C(=O)C34CC5CC(CC(C5)C3)C4)C(C)C)n2)cc1	10	1.1	5	0.17
CC(C)Oc1ccc(C2CC(=O)N(c3ccccc3)C2=O)cc1 (stereo not given)	-1	0.11	-7	-1.3
Cc1ccc(N=Cc2c(O)n(-c3ccc4c(c3)OCO4)c(=O)c3ccccc23)cc1	6	/	30*	-0.54
O=C(Nc1ccc2c(c1)OCCO2)C1c2ccccc2C(=O)N2CCc3ccccc3C12 (stereo not given)	21	-0.046	-5	/
CCOC(=O)C1=C(C)OC(N)=C(C#N)C1c1c(C)nn(-c2ccc(C)cc2)c1Cl (stereo not given)	21	/	-9	/
CCN(CC)c1ccc(/C=C(/C#N)c2nc3ccccc3[nH]2)c(OC(C)C)c1	11	-3.5*	2	-3.4*
SMILES	PostGolgi ctrl	Cav32 inh	PostGolgi yeast	Pyk2 oligo antag
Cc1cccc2cc(/C=C3\N=C(c4ccccc4)OC3=O)c(N3CCOCC3)nc12	22	-6*	5	-1.4
CC1=CCC2C(=O)N(c3ccc(C(=O)N4CCCCCC4)cc3)C(=O)C2C1 (stereo not given)	-3	0.0079	-6	1
CCCn1c(SCC(=O)Nc2ccccc2C(=O)OC)nc2c1c(=O)n(C)c(=O)n2C	15	-1.5	-10	-1.2
Cc1oc(-c2ccccc2F)nc1CS(=O)(=O)CC(=O)N1CCc2ccccc21	10	-4.7*	-6	/
CCOC(=O)c1sc(NC(=O)Nc2ccc(Cl)cc2)cc1C	62*	-0.75	3	-2.6
CCCCn1c(CN(Cc2ccccc2)Cc2ccccc2)nc2c1c(=O)n(C)c(=O)n2C	/	-1.6	/	0.25
C=CCN1C(=O)C(O)(CC(=O)c2ccco2)c2cc(Br)ccc21 (stereo not given)	/	1.3	/	/
COc1cc(C)nc(NC(=O)COc2ccc(Cl)cc2C)n1	-4	0.65	6	0.44
Cc1cccc(OCCC(=O)Nc2c(C)n(C)n(-c3ccccc3)c2=O)c1	-12	1.9	2	1.4
